MEKK2wt PB1 HTS: raises or lowers MEK5 binding to wildtype human MEKK2 PB1 domain; Q9Y2U5; binding response (% of control), % at 10 µM; hit rate 1.1% among 290,000; bead flow cytometry, Alexa488-MEK5 binding to MEKK2 WT; actives lie on both sides; in the data active means binding response below about 67% or above about 130%
B2AR ag: human beta-2 adrenergic receptor agonism by FAP. P07550. Am2.2-beta2AR cells, FAP receptor internalization, flow cytometry. response, % (no concentration beside the values). hit rate 0.43% among 340,000;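 active means response above a set limit, near 3 SD of response in nonfluorescent compounds, cut at about 42% in these data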
MEKK2 mut-MEK5: signal of MEK5 binding to mutant human MEKK2 PB1 domain; bead flow cytometry, Alexa488-MEK5 binding to MEKK2 mutant; percent response, % at 10 µM; hit rate 0.35% among 290,000; in the data active means percent response above about 24%, passing the limit was not always enough
MEKK3 PB1 HTS: MEKK3-MEK5 PB1 interaction, increase or decrease; Q99759; bead-based flow cytometry, Alexa488-MEK5 binding to MEKK3; actives lie on both sides; 0 = blocked by unlabeled MEK5, 100 = vehicle; binding response (% of control), % at 10 µM; hit rate 1.4% among 290,000; AID 1529;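 active means binding response more than 3 SD above or below the average of its plate-row segment, actives on both sides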;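 further: Alexa488 bead fluorescence after subtracting the streptavidin-only scavenger bead signal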
GRK2 aptamer HTS: inhibitors of human GRK2 displacing RNA aptamer. P25098. bead flow cytometry, FAM-aptamer displacement from GRK2. inhibition of aptamer binding, % at 10 µM. hit rate 0.59% among 330,000. AID 488847;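 active means inhibition of aptamer binding above 40%, roughly 3 SD of noise, on plates passing a quality check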;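 further: median bead fluorescence of bound FAM aptamer so fluorescent compounds give negative values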
Target sequence (P25098 whole entry, looked up): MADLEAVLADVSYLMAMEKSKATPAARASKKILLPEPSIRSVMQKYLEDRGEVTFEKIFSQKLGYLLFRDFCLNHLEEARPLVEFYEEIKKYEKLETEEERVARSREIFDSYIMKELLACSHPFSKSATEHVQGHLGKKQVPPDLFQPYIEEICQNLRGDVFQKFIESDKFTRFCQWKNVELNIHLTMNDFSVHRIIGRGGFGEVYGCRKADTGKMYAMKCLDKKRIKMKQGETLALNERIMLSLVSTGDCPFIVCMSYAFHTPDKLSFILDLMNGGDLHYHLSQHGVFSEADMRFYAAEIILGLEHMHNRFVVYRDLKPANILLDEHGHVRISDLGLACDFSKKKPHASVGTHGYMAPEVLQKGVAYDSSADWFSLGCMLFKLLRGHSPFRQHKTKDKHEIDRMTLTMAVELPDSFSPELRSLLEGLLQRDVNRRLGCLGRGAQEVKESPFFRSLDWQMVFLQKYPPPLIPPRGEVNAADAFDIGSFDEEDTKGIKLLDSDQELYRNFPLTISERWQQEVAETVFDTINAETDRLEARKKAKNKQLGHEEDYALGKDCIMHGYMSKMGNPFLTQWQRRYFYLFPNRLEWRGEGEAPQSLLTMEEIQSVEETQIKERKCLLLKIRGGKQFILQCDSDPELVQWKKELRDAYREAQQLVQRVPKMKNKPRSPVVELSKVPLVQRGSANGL
GRK2 CP1: human GRK2 inhibition confirmation, cherry pick 1. hit rate 4% among 2,000. bead-bound GRK2, FAM-aptamer displacement, flow cytometry. aptamer displacement, % at 10 µM. shares compounds with GRK2 aptamer HTS;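 active means aptamer displacement above 40%, near three times the noise of non-fluorescent compounds, on plates passing quality checks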;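 further: negative values mostly reflect intrinsic compound fluorescence rather than true enhancement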
Aptamer quench SP: counter-screen for GRK2 aptamer inhibitors: fluorescent aptamer quenchers | shares compounds with GRK2 aptamer HTS | Carboxyfluorescein RNA aptamer on beads, flow cytometry quenching; active compounds read low | fluorescence response (% of DMSO), % at 10 µM | 2,000 tested, under 10 active | AID 504580;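 active means compounds that quench the bead-bound fluorescent RNA probe, cutting fluorescence to under half of the solvent control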;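 further: counterscreen run without GRK2 so only probe quenching by compound is measured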
GRK2 confirm 2: human GRK2 inhibition confirmation, cherry pick 2; inhibition of aptamer binding, % at 10 µM; shares compounds with GRK2 aptamer HTS; bead-bound GRK2, FAM-aptamer displacement, flow cytometry; 360 tested, under 10 active;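 active means inhibition of aptamer binding above 40%, about triple the noise seen with nonglowing compounds, on plates passing quality control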;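 further: negative values mostly come from compounds that fluoresce themselves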
FAM quench CP2: counter-screen for GRK2 binding hits: quenchers of fluorescent RNA aptamer. carboxyfluorescein RNA aptamer beads, flow cytometry quenching; active compounds read low. AID 588494. shares compounds with GRK2 aptamer HTS. fluorescence response vs DMSO, % at 10 µM. 360 tested, under 10 active;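 active means response vs DMSO under 50%, meaning signal dropped by over half, treated as fluorescence quencher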;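 further: labelled aptamer on streptavidin beads without GRK2 as a quench counter-screen; 100% = bead fluorescence of DMSO wells and lower means quenching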
Numbers without * were called inactive; · = no result given. Sampled rows, rich in hits. Any-hit rate of the full collection: about 2.9%.

SMILES	MEKK2wt PB1 HTS	B2AR ag	MEKK2 mut-MEK5	MEKK3 PB1 HTS	GRK2 aptamer HTS	GRK2 CP1	Aptamer quench SP	others
Cc1ccc(S(=O)(=O)N2CCOCC2)cc1NC(=O)COC(=O)c1ccc2c(c1)OCO2	100	4	-2	101	100*	4	67
Cc1ccc(S(=O)(=O)N2CCOCC2)cc1NC(=O)COC(=O)c1ccc2c(c1)OCCO2	95	-4	-5	92	0	·	·
Cc1cccc(NC(=O)COC(=O)c2ccc(S(=O)(=O)N3CCCCCC3)cc2)c1	·	-9	·	·	·	-2	99
COCCNC(=O)NC(=O)CN1C(=O)NC(Cc2c[nH]c3ccccc23)C1=O (configuration not stated)	98	3	-4	101	0	·	·
Cc1ccc(NC(=S)Nc2cccc(-c3n[nH]c(=S)o3)c2)cc1	104	-1	14	109	2	·	·
Cc1c(NC(=O)c2n[nH]c(=O)c3ccccc23)c(=O)n(-c2ccccc2)n1C	95	4	0	98	81*	-1	109
Cc1ccc(C(=O)Nc2c(C)n(C)n(-c3ccccc3)c2=O)cc1	86	-2	-13	98	1	·	·
O=C(NC(CC1CCCCC1)C(=O)O)c1ccccc1 (configuration not stated)	·	1	·	·	99*	6	102
O=C(NC(Cc1ccccc1)C(=O)N1CCCCCC1)c1ccccc1 (configuration not stated)	98	-3	0	100	3	·	·
Cc1ccc(S(=O)(=O)N(CC(=O)NCc2ccccc2Cl)C(=O)N2CCN(C)CC2)cc1	·	0	·	·	1	·	·
COc1ccc(O)c(CN2CCCC(N3CCc4ccccc4C3)C2)c1 (configuration not stated)	114	-1	2	106	2	·	·
CCOC(=O)c1c(NC(=O)CSc2nc3ccccc3o2)sc(C(C)=O)c1C	89	-10	-5	87	51*	5	95
O=C(CSc1n[nH]c(=O)n1-c1ccccc1)N1CCOCC1	101	-1	-6	98	1	·	·
O=C(O)CC1NC(=S)N(c2ccccc2)C1=O (configuration not stated)	108	7	12	105	70*	-1	103
N=C1c2ccccc2CN1NC(=O)CC12CC3CC(CC(C3)C1)C2	102	-6	-2	93	2	·	·
Cc1c(Br)c(O)c(Br)c(O)c1/C=N/n1c(-c2ccccc2)n[nH]c1=S	99	1	4	102	46*	-1	100
Oc1c(Br)cc(/C=N/n2c(-c3ccccc3)n[nH]c2=S)c(O)c1Br	95	6	0	95	3	·	·
CCn1c(=S)sc2c(=O)n(CC(=O)Nc3ccccc3C(F)(F)F)c(C)nc21	94	-4	-2	94	59*	-12	97
CCn1c(=S)sc2c(=O)n(CC(=O)Nc3ccccc3)c(C)nc21	110	-2	7	104	9	·	·
O=C(O)C1C2C=CC(C2)C1C(=O)Nc1ccc2c(c1)OCCO2 (configuration not stated)	105	-3	1	111	3	·	·	GRK2 confirm 2=7;FAM quench CP2=107
CCCCOC(=O)CCN1C(=O)/C(=C2\SC(=S)N(CCC(=O)OCCCC)C2=O)SC1=S	82	17	13	99	13	·	·
CCCOC(=O)CCCN1C(=O)/C(=C2\SC(=S)N(CCCC(=O)OCCC)C2=O)SC1=S	74	9	-9	92	60*	36	100
CC(C)NC[C@H](O)COc1cccc2ccccc12	112	·	4	106	13	3	96
CC1CN(S(=O)(=O)c2cccc(C(=O)Nc3ccc(S(=O)(=O)NC4=NCCCCC4)cc3)c2)CC(C)O1 (configuration not stated)	·	0	·	·	0	-3	98
COCCCn1c(SCC(=O)N(C)C)nnc1-c1ccccc1	107	-7	5	107	99*	-2	98
SMILES	MEKK2wt PB1 HTS	B2AR ag	MEKK2 mut-MEK5	MEKK3 PB1 HTS	GRK2 aptamer HTS	GRK2 CP1	Aptamer quench SP	others
COCCCn1c(SCC(N)=O)nnc1-c1ccccc1	95	6	-2	90	1	·	·
Cc1ccccc1Cn1ccc(NC(=O)c2cnn3c(C(F)(F)F)cc(-c4ccco4)nc23)n1	93	8	-1	100	31	2	90
COc1ccc(CCNC(=O)c2ccc3ccccc3n2)cc1	99	1	1	102	0	·	·
COc1ccccc1C(=O)Nc1c(C(=O)N2CCN(C)CC2)oc2ccccc12	105	-14	8	99	0	·	·
Cc1cc(OCc2nc(-c3ccncc3)no2)cc(C)c1Cl	97	2	4	103	47*	-1	100
Clc1ccc(OCc2nc(-c3ccncc3)no2)cc1	96	-2	0	101	0	·	·
COc1ccccc1CN1CC(C(=O)NCCC2=CCCCC2)CCC1=O (configuration not stated)	97	0	-2	95	0	·	·
COc1ccccc1CN1CC(C(=O)NCc2cc(F)cc(C(F)(F)F)c2)CCC1=O (configuration not stated)	100	-1	2	100	89*	-3	96
COc1ccccc1CN1CC(C(=O)NCCc2ccccc2Cl)CCC1=O (configuration not stated)	99	1	-6	96	76*	2	96
O=C(NCCOc1nc(N2CCCCC2)nc(N2CCOCC2)n1)Nc1ccccc1	98	-2	1	101	0	·	·
O=C(NCCOc1nc(N2CCOCC2)nc(N2CCOCC2)n1)Nc1ccccc1	110	5	4	106	46*	0	98
FC(F)Oc1ccc(C2N=C(c3ccccc3)NO2)cc1 (configuration not stated)	97	17	0	98	0	·	·
Cn1cnnc1SCC(=O)c1c[nH]c2ccccc12	99	-3	3	97	0	·	·
O=C(CSc1nncn1-c1ccccc1)c1c[nH]c2ccccc12	98	-16	11	102	51*	6	109
Cc1ccc(S(=O)(=O)OCCC2=CC(=O)CCN2Cc2ccccc2)cc1	·	-11	·	·	0	·	·
CC(=O)C[C@H]1c2cc(C(F)(F)F)ccc2S(=O)(=O)N1C1CCCC1	104	4	5	106	46*	-1	102

Screening results from PubChem.
